# Laboratory results as given in PubChem BioAssay (EPA / NIEHS).
# Calls of active or inactive are those of the source. How the source made its calls: active means hit-call score of the fitted dose curve at least 0.9, where 1 is the maximum; inactive means score below 0.9.
# Tests used:
# [1] = CCTE_Deisenroth_DEVTOX-GLR_Pluri_CellCount: Viability Assessment in CCTE's DevTox GLR-Pluri Assay Evaluation of Total Cell Counts, Deisenroth Lab (AID 2284430)
# Outline: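 Cytotoxicity readout: fluorescent nuclei counts by high-content imaging, expressed as percent change relative to 0.2% DMSO. Human RUES2-GLR pluripotent line differentiated 48 h, dosed twice at 24-h intervals across 1 nM - 200 uM (10 points).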
# TTR (gene 7276) = test: CCTE_GLTED_hTTR_0.125uM: CCTE's human Transthyretin (hTTR) Inhibition Assay, with 0.125uM TTR, Great Lakes Toxicology and Ecology Division (GLTED) Lab (AID 2284431);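 further: hits lower the fluorescence signal relative to DMSO baseline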
# Outline: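 Cell-free displacement of ANSA probe from 0.125uM TTR after 2 h incubation with chemical. Fluorescence read at 380 nm excitation/475 nm emission; loss of signal relative to DMSO indicates T4-site displacement.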
smiles,measurement,setting,value
COc1cccc2c1C(=O)c1c(O)c3c(c(O)c1C2=O)C[C@@](O)(C(=O)CO)C[C@@H]3O[C@H]1C[C@H](N)[C@H](O)[C@H](C)O1,AC50,[1],0.00758 µM (active)
C[C@]12C=CC(=O)C=C1CC[C@@H]1[C@@H]2C(=O)C[C@@]2(C)[C@H]1CC[C@]2(O)C(=O)CO,outcome,TTR (gene 7276),inactive
Oc1ccc2ccccc2c1N=Nc1ccccc1,AC50,TTR (gene 7276),1.37 µM (active)
Cc1c(C(=O)O)c(O)cc2c1C(=O)c1c(O)c([C@@H]3O[C@H](CO)[C@@H](O)[C@H](O)[C@H]3O)c(O)c(O)c1C2=O,AC50,TTR (gene 7276),10.1 µM (active)
COc1cc(S(=O)(=O)O)c(C)cc1N=Nc1c(O)ccc2cc(S(=O)(=O)O)ccc12,AC50,TTR (gene 7276),30.8 µM (active)
CC(=O)Oc1ccccc1C(=O)O,outcome,[1],inactive
Cc1ccc(C)c(O)c1C,AC50,TTR (gene 7276),21.9 µM (active)
CCCc1cc(=O)[nH]c(=S)[nH]1,outcome,[1],inactive
COc1ccc2c(c1)c(CC(=O)O)c(C)n2C(=O)c1ccc(Cl)cc1,AC50,[1],4.99 µM (active)
same,AC50,TTR (gene 7276),1.93 µM (active)
Cc1cc(NC(=O)C(=O)O)cc(C)c1Oc1ccc(O)c2c1CCC2,AC50,TTR (gene 7276),0.344 µM (active)
Cc1cccc(C)c1O,AC50,TTR (gene 7276),33.4 µM (active)
CCCCC(CC)COC(=O)CC(C(=O)OCC(CC)CCCC)S(=O)(=O)O (stereo not drawn),AC50,TTR (gene 7276),1.62 µM (active)
C=CCc1ccc(O)c(OC)c1,AC50,TTR (gene 7276),26.1 µM (active)
O=c1[nH]cc(F)c(=O)[nH]1,AC50,[1],8.12 µM (active)
CC=Cc1ccc(O)c(OC)c1,AC50,TTR (gene 7276),13.6 µM (active)
CC1=C(/C=C/C(C)=C/C=C/C(C)=C/CO)C(C)(C)CCC1,AC50,[1],29.4 µM (active)
Cc1cccc(Nc2cc(Cl)nc(SCC(=O)O)n2)c1C,AC50,TTR (gene 7276),3.12 µM (active)
